# Data reported in PubChem BioAssay.
# Active and inactive are the calls of the source.
# What was measured:
# [1] = test system: PRMT1 (protein arginine N-methyltransferase 1); experiment: PRMT1 binders on small-molecule microarrays, primary screen, biochemical, small-molecule microarray, 635 nm fluorescence (AID 1088); details: small-molecule microarray binding, higher = more signal;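 further: binding of Prmt1 protein to compounds spotted on small-molecule microarray slides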
# [2] = yeast growth modulation, basal conditions, primary screen, YJM789 clinical isolate, OD600, 24 h (AID 1089);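 further: growth of clinical yeast isolate S. cerevisiae YJM 789 seeded 1000 cells per well; test concentration not given here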; details: S. cerevisiae YJM789 growth, higher = more signal, called active from +8 up or from −8 down
# [3] = fission yeast growth modulation, primary screen, strain 972, OD600, 24 h, no modulator (AID 1090);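 further: basal condition with compound alone and no growth modifier present; test concentration not given here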; details: S. pombe 972 growth, higher = more signal, called active from +8 up or from −8 down
# [4] = S. cerevisiae growth modulation with rapamycin, primary screen, strain BY4716, OD600, 96 h (AID 1091); details: higher = more signal, called active from +8 up or from −8 down; further: test concentration not given here
# [5] = molecular target: Torsin-1A-interacting protein 2 (Homo sapiens) (UniProt Q8NFQ8); experiment: LULL1 binders on small-molecule microarray, primary screen, cell lysate, human LULL1 lysate, 635/667 nm fluorescence (AID 1092); details: hLULL1 lysate binding, 635 nm fluorescence, higher = more signal;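 further: probe is lysate of COS7 cells overexpressing human LULL1; score merges per-feature 667 nm fluorescence with signal-to-noise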
# Chain of Torsin-1A-interacting protein 2 (Homo sapiens) (Q8NFQ8 whole entry, looked up): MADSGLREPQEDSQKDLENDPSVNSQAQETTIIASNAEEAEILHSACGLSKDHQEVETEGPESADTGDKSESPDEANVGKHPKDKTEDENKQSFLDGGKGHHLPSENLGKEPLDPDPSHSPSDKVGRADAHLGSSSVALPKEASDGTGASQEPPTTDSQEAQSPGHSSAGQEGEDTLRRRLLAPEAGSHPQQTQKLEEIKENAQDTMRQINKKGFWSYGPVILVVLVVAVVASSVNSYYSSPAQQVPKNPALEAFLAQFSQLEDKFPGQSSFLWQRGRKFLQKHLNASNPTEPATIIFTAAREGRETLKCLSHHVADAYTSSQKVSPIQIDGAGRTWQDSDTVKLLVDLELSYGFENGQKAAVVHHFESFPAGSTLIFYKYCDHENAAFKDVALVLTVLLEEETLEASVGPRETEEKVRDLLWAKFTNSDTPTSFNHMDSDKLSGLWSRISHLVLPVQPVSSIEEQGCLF
# [6] = E. coli growth modulation, two-sided OD650, primary screen, E. coli filamentation project, strain DRC41, 24 h (AID 1093); details: OD650, 24 h, higher = more signal, called active from +8 up or from −8 down;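 further: MC1000 strain lacking acrAB efflux and sulA so SOS filamentation is blocked; test concentration not given here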
# [7] = small-molecule microarray binders of probe aLefty2, primary screen, biochemical, biotinylated probe, 635/667 nm fluorescence (AID 1094); details: higher = more signal;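 further: score merges spot fluorescence near 667 nm with spot signal-to-noise ratio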
# [8] = test system: Noggin (protein binding on small-molecule microarray); experiment: Noggin binders on small-molecule microarray, primary screen, biochemical, 635/667 nm fluorescence (AID 1095); details: 635 nm fluorescence, higher = more signal;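 further: score merges 667 nm feature fluorescence with signal to noise over triplicate slides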
# [9] = molecular target: Neurogenic locus notch homolog protein 3 (Homo sapiens) (UniProt Q9UM47); experiment: NOTCH3 binders on small-molecule microarray, primary screen, biochemical, 635/667 nm fluorescence (AID 1096); details: NOTCH3 binding, 635 nm fluorescence, higher = more signal
# Chain of Neurogenic locus notch homolog protein 3 (Homo sapiens) (Q9UM47 whole entry, looked up): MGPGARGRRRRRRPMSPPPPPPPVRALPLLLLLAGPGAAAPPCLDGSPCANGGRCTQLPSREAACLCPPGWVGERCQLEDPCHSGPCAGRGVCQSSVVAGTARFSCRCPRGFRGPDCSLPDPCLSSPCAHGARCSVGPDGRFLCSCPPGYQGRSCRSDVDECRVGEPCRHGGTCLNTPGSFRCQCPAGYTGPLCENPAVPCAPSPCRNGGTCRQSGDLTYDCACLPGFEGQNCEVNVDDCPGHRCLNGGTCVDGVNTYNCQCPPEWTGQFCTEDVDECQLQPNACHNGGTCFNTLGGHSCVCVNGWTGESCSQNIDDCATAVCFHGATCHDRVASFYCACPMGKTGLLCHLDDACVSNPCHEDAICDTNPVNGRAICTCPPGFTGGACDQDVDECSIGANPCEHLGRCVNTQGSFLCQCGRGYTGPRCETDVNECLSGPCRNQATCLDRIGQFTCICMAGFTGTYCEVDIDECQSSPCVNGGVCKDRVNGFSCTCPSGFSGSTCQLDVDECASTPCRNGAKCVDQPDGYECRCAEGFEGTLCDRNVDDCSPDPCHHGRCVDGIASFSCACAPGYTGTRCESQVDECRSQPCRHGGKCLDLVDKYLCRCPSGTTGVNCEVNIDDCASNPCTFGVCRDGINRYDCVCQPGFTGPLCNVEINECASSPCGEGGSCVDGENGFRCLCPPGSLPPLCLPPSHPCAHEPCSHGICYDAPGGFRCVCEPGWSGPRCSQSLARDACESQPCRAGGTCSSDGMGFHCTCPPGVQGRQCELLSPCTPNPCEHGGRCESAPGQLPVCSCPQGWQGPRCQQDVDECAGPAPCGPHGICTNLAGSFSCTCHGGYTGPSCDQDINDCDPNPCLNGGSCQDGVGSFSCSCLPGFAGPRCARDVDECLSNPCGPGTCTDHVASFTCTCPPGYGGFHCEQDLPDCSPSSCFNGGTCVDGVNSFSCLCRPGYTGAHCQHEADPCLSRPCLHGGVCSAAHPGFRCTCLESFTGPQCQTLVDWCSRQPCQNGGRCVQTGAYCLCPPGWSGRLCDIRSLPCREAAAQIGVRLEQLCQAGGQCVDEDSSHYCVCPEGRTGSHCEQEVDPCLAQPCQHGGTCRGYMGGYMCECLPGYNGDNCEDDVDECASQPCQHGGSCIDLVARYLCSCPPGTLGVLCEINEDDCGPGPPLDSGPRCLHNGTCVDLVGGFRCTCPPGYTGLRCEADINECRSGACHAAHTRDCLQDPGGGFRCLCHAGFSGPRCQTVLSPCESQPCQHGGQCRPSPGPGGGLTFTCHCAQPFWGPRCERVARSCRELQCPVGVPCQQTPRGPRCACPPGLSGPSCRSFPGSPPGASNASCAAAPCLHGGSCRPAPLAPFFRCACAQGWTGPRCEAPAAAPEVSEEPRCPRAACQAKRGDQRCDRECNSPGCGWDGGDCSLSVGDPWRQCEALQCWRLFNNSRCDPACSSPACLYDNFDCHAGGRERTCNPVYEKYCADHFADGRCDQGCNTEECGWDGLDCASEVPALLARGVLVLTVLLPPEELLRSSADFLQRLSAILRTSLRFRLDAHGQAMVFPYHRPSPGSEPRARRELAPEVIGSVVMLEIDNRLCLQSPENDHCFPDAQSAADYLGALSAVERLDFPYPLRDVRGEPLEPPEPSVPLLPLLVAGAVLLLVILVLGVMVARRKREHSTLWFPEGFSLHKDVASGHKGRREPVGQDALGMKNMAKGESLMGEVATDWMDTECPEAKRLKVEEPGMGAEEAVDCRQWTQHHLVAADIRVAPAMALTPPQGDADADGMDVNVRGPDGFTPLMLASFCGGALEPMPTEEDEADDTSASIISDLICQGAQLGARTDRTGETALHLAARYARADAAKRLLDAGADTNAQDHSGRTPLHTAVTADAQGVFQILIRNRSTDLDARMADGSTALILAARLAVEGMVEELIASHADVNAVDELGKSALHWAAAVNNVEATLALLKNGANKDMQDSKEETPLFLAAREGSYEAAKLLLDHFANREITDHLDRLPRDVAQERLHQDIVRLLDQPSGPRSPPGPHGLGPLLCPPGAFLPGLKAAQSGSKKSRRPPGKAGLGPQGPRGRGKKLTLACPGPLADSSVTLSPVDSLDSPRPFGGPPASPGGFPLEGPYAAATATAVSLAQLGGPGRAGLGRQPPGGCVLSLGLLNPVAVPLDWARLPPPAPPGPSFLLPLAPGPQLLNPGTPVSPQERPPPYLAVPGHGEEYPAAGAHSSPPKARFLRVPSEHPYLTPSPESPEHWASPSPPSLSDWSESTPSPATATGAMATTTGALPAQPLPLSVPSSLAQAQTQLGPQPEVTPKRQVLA
# [10] = small-molecule microarray binders of probe aEGFR, primary screen, biochemical, biotinylated probe, 635/667 nm fluorescence (AID 1097); details: higher = more signal;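 further: probe is a biotinylated anti-EGFR antibody binding compounds printed on slides; score combines fluorescence near 667 nm and signal to noise of each spot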
# [11] = test system: Plasmodium falciparum Sir2 (PF13_0152, Sir2A); experiment: pfSir2 binders on small-molecule microarrays, primary screen, biochemical, small-molecule microarray, 635 nm fluorescence (AID 1098); details: small-molecule microarray binding, fluorescence 635 nm; higher = more signal;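 further: score merges spot fluorescence intensity with its signal-to-noise ratio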
# [12] = small-molecule microarray binders of probe aDKK1, primary screen, biochemical, biotinylated probe, 635/667 nm fluorescence (AID 1099); details: higher = more signal;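 further: score merges 667nm spot fluorescence with signal to noise across triplicate slides; reference of the scale not given here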
# [13] = small-molecule microarray binders of probe aCHRDL2, primary screen, biochemical, biotinylated probe, 635/667 nm fluorescence (AID 1100); details: higher = more signal
# [14] = splicing luciferase reporter signal modulators, primary screen, spliceosome inhibition project, cell-based, HEK293, splice +/- reporter (AID 1101); details: luminescence, 24 h, higher = more signal, called active from +8 up or from −8 down;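 further: HEK293 cells carrying a splicing-competent luciferase reporter gene; test concentration not given here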
# [15] = molecular target: Fibroblast growth factor 10 (Homo sapiens) (UniProt O15520); experiment: FGF10 binders on small-molecule microarrays, primary screen, biochemical, small-molecule microarray, 635 nm fluorescence (AID 1102); details: FGF10 binding, fluorescence 635 nm, higher = more signal
# Chain of Fibroblast growth factor 10 (Homo sapiens) (O15520 whole entry, looked up): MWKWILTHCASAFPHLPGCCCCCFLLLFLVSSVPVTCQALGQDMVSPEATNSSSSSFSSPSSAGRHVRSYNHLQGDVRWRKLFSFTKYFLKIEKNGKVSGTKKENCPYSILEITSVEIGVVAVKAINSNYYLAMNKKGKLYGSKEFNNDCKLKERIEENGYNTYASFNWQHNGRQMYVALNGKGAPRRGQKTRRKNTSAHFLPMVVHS
# [16] = test system: glycogen synthase kinase-3 (GSK3A per assay name; protocol says GSK3B); experiment: GSK3 binders on small-molecule microarrays, primary screen, biochemical, small-molecule microarray, 635 nm fluorescence, GSK3A (AID 1103); details: small-molecule microarray binding, fluorescence 635 nm; higher = more signal; further: the record names both GSK3A and GSK3B
# [17] = molecular target: Epidermal growth factor receptor (Homo sapiens) (UniProt P00533); experiment: EGFR binders on small-molecule microarrays, primary screen, biochemical, small-molecule microarray, 635 nm fluorescence (AID 1104); details: EGFR binding, higher = more signal;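 further: score merges 667 nm emission intensity with spot signal to noise over triplicate slides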
# Chain of Epidermal growth factor receptor (Homo sapiens) (P00533 whole entry, looked up): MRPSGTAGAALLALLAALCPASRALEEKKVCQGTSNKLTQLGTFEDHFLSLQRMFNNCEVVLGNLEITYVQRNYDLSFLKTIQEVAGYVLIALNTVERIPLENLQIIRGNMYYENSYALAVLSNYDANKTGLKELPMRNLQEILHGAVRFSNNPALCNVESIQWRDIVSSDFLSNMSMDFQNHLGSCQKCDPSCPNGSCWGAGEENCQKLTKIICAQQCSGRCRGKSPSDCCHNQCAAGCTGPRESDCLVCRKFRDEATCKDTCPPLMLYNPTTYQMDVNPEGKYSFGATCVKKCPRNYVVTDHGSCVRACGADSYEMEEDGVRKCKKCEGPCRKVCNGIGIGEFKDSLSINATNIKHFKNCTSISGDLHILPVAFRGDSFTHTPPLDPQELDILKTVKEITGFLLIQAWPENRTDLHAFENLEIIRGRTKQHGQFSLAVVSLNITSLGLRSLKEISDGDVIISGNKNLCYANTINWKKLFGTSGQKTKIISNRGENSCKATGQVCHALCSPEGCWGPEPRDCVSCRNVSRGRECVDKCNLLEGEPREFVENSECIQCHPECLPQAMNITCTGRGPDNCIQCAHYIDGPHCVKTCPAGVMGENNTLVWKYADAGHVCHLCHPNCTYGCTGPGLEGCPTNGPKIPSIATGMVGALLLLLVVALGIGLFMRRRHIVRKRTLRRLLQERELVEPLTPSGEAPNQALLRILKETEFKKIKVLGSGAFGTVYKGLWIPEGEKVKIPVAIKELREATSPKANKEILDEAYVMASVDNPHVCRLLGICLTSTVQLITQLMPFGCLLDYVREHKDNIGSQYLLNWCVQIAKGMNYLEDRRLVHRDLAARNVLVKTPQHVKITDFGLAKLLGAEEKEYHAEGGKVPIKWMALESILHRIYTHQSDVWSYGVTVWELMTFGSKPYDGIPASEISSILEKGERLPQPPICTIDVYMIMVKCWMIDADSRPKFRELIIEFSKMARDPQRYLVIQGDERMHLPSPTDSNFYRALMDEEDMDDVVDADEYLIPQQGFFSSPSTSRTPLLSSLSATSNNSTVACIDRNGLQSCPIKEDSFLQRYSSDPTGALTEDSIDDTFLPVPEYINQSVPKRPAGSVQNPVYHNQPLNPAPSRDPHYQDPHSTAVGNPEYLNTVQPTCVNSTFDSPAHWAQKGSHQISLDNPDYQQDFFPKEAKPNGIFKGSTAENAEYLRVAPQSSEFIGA
# [18] = molecular target: Follistatin-related protein 3 (Homo sapiens) (UniProt O95633); experiment: FSTL3 binders on small-molecule microarrays, primary screen, biochemical, small-molecule microarray, 635 nm fluorescence (AID 1105); details: FSTL3 binding, higher = more signal;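 further: score merges emission near 667 nm and signal to noise per printed spot across three slides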
# Chain of Follistatin-related protein 3 (Homo sapiens) (O95633 whole entry, looked up): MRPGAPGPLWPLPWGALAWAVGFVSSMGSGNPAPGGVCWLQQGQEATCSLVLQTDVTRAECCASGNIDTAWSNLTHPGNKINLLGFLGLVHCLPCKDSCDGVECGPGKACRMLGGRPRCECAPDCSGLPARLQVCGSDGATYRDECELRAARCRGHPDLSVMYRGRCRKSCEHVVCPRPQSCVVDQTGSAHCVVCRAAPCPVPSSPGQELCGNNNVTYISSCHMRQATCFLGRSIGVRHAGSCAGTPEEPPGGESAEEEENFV
# [19] = molecular target: Dickkopf-related protein 1 (Homo sapiens) (UniProt O94907); experiment: DKK1 binders on small-molecule microarrays, primary screen, biochemical, small-molecule microarray, 635 nm fluorescence scan (AID 1106); details: DKK1 binding, higher = more signal;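 further: score merges emission near 667 nm with signal to noise over three replicate slides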
# Chain of Dickkopf-related protein 1 (Homo sapiens) (O94907 whole entry, looked up): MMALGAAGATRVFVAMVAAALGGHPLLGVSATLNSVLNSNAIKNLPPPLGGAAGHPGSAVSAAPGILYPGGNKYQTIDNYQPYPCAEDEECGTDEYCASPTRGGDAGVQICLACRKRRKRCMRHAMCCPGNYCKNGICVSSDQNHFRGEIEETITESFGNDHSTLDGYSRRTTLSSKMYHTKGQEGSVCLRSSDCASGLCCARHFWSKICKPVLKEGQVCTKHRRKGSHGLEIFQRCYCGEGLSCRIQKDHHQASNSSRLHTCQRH
# [20] = test system: Inhibin beta A chain (activin A); experiment: INHBA (activin A) binders on microarrays, primary screen, biochemical, small-molecule microarray, 635 nm fluorescence scan (AID 1107); details: small-molecule microarray binding, higher = more signal;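 further: mouse activin A protein probed at 4.33 µg/mL on printed slides; score merges bound-protein fluorescence near 667 nm with spot signal-to-noise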
SMILES,composite z-score [1],z-score [2],z-score [3],z-score [4],composite z-score [5],z-score [6],composite z-score [7],composite z-score [8],composite z-score [9],composite z-score [10],composite z-score [11],composite z-score [12],composite z-score [13],z-score [14],composite z-score [15],composite z-score [16],composite z-score [17],composite z-score [18],composite z-score [19],composite z-score [20]
C=CCN1Cc2ccccc2[C@@H]2OC(c3ccc(OCCCO)cc3)=N[C@]2(CC=C)C1=O,1.57,-0.98 (inactive),-2.8 (inactive),-0.926 (inactive),3.15,0.924 (inactive),0.188,1.84,1.03,0.434,1.5,2.15,1.07,-1.25 (inactive),0.862,1.22,0.724,1.48,1.33,1.68
CN(C)c1ccc(C(O)C2C=CC3C(=O)NC(=O)C3N2Nc2ccccn2)cc1 (stereo not given),0.757,-0.0671 (inactive),0.716 (inactive),0.504 (inactive),1.31,-1.26 (inactive),-0.118,0.438,1,0.107,1.15,0.206,0.201,0.936 (inactive),0.79,0.464,0.729,1.45,1.3,0.921
Cn1cccc1C(O)C1C=CC2C(=O)N(c3ccccc3)C(=O)C2N1Nc1ccccc1 (stereo not given),1.56,0.537 (inactive),0.445 (inactive),0.566 (inactive),3.37,-0.598 (inactive),0.27,0.781,1.02,0.0651,1.19,0.966,1.04,-0.441 (inactive),1.3,1.27,0.671,1.41,0.456,0.865
COC(=O)[C@@]1(Cc2ccc(OC)cc2)[C@H]2c3cc(C(=O)N(C)C)n(Cc4ccc(OC(F)(F)F)cc4)c3C[C@H]2CN1C(=O)c1ccccc1,-0.708,0.461 (inactive),1.08 (inactive),0.649 (inactive),3.39,-1.08 (inactive),0.106,-0.588,-0.354,0.0139,0.518,0.34,1.15,1.32 (inactive),-0.19,-0.448,-0.274,-0.558,-0.995,0.771
CO[C@H]1O[C@H](CO)[C@@H](OC(=O)CCc2ccccc2)[C@@H]2OC(=O)[C@@H](Cc3ccccc3)C/C=C/C[C@H](Cc3ccccc3)C(=O)O[C@@H]12,1.35,-0.0668 (inactive),0.0286 (inactive),5.61 (inactive),1.25,0.241 (inactive),-0.119,0.435,0.922,-0.067,0.228,0.253,0.585,-1.57 (inactive),0.469,0.714,-0.199,1.11,0.46,0.925
